This assay in a line: chemical genetic growth profiling, strain panel (AID 1159580).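 Note: tested at 20 µM; growth read once vehicle control cultures reached saturation at 30 °C; 1 = growth at the plate median or of vehicle wells.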 To be noted: S. cerevisiae deletion strains, growth OD.
Where [1] appears, read: locus YAL040C, strain CLN3, stronger effect = lower value.
[2] abbreviates: locus YCL061C, strain MRC1 (second series), stronger effect = lower value.
The mark [3] stands for this setting: locus YDR363W, strain ESC2, stronger effect = lower value.
[4] abbreviates: locus YER002W, strain NOP16, stronger effect = lower value.
Setting [5] is: locus YNL153C, strain GIM3, stronger effect = lower value.
[6] abbreviates: locus YNL175C, strain NOP13, stronger effect = lower value.
Setting [7] is: locus YNL197C, strain WHI3, stronger effect = lower value.
Where [8] appears, read: locus YNL224C, strain SQS1, stronger effect = lower value.
The mark [9] stands for this setting: locus YNL322C, strain KRE1, stronger effect = lower value.
[10] abbreviates: locus YOR083W, strain WHI5 (second series), stronger effect = lower value.

Screen size: about 5,500 compounds; about 2,000 (36%) were called active. Roughly 18% stayed inconclusive and do not appear here. The list shows a part of the results. A number with no mark means an inactive call. Cut-off read from the data, not from the text of the source: active = normalized growth mostly below about 0.91 (no sharp cut-off); inconclusive = no clear call, values can overlap the other calls; inactive = mostly above about 0.92.

For 2 compounds, normalized growth results are on record in PubChem BioAssay AID1159580 (chemical genetic matrix, 2015).

`CCCC(=O)NCCc1c2n(c3ccc(OC)cc13)CCCc1ccccc1-2`: the normalized growth under setting [1] is 0.991; the normalized growth under setting [2] is 1.01; the normalized growth under setting [3] was 0.998; the normalized growth under setting [4] was 0.996; the normalized growth (locus YGR078C, strain PAC10, stronger effect = lower value) was 1.01; the normalized growth (locus YJR075W, strain HOC1, stronger effect = lower value) is 0.995. The normalized growth is 1.01 (locus YMR307W, strain GAS1, stronger effect = lower value); 0.984 under setting [5]; 0.99 under setting [6]; 0.995 under setting [7]; 0.984 under setting [8]; 1.01 under setting [9]. The normalized growth under setting [10] was 0.972.
In the case of `CCCC(=O)NCCc1c2n(c3ccc(OC)cc13)Cc1ccccc1-2`, the normalized growth is, setting by setting: (locus YAL013W, strain DEP1, stronger effect = lower value) 0.986; under setting [1], 1.08; under setting [2], 1.01; (locus YDR150W, strain NUM1, stronger effect = lower value) 1; under setting [3], 0.993; under setting [4], 0.995. Moreover, the normalized growth is 0.983 (locus YNL128W, strain TEP1, stronger effect = lower value); 0.754 (active) under setting [5]; 0.964 under setting [6]; 0.97 under setting [7]; 0.963 under setting [8]; 0.995 under setting [9]. For the same compound, the normalized growth by setting is: under setting [10], 0.686 (active); (locus YPL055C, strain LGE1, stronger effect = lower value) 1.01; (locus YPL241C, strain CIN2, stronger effect = lower value) 1.01.
